Most compounds without a hit are left out; they make up all but 1.5% or so of the library.
LANA-H2A inh = blocks KSHV LANA binding to histone H2A/H2B; 320,000 tested, 0.6% active; inhibition, % (no concentration beside the values); AID 2629; cell-free LANA-H2A/H2B peptide, fluorescence polarization; in the data active means inhibition mostly above about 10%, no sharp cut-off; inactive means mostly below about 6.7%
Target sequence (Q9QR71 whole entry, looked up): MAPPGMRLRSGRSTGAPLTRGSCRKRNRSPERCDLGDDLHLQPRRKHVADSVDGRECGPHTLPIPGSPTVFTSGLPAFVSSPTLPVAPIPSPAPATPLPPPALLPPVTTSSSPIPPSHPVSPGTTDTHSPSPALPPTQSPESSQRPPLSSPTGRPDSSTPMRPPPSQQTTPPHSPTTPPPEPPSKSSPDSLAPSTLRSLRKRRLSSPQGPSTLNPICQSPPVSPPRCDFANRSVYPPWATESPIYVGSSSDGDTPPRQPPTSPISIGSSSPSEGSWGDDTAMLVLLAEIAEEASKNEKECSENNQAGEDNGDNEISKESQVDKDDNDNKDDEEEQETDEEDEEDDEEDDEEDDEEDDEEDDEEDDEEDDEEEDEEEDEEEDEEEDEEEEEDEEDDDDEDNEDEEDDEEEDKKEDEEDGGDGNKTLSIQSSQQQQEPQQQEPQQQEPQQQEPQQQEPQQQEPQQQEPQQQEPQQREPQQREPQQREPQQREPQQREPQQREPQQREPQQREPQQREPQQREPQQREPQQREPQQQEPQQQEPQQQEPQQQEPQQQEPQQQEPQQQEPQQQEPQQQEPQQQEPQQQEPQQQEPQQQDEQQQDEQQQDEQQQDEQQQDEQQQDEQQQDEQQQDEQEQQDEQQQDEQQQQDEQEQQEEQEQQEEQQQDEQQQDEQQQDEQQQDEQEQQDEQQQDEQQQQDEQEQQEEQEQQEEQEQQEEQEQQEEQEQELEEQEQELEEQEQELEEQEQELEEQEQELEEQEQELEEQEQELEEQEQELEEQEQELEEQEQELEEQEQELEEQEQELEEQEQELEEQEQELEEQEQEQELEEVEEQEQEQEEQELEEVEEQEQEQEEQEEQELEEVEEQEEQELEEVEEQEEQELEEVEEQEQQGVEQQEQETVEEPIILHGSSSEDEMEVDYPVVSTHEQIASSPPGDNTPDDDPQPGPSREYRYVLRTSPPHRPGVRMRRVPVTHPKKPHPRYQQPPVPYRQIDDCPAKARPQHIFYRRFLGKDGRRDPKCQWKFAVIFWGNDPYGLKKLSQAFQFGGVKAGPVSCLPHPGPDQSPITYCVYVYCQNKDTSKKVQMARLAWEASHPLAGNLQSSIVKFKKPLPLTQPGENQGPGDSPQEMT
GLD-1 RNA inh = GLD-1-TGE RNA interaction inhibition (C. elegans). 320,000 tested, 0.44% active. inhibition, % at 5.96 µM. AID 2280. purified GLD-1 + fluorescein TGE RNA, fluorescence polarization;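 active means percent inhibition above a per-plate cutoff, the plate mean of test compounds plus 3 SD, cut at about 30% in these data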;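 further: 0% = DMSO wells with GLD-1 and probe and 100% = wells lacking GLD-1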
eLon inh = E. coli protease La inhibition. P0A9M0. inhibition, % at 7.94 µM. purified E. coli Lon protease, fluorescence polarization. 360,000 tested, 0.42% active; in the data active means inhibition above about 13%, passing the limit was not always enough;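 further: 0% = enzyme with probe and DMSO and 100% = no enzyme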
Keap1 Nrf2 FP = disrupts human Keap1 binding to Nrf2 peptide | inhibition, % at 9.4 µM | Q14145 | Keap1 Kelch-Nrf2 peptide fluorescence polarization, 1536-well | 340,000 tested, 0.15% active; in the data active means inhibition above about 12%; inconclusive means no clear call, values can overlap the other calls; inactive means below about 7.3%;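 further: human Keap1 Kelch domain with fluorescein labeled Nrf2 9mer peptide probe; 0% = neutral control wells and 100% = peptide positive control; higher means more block of Keap1 binding to Nrf2 peptide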
EBV gp42 block = EBV gp42 inhibition | Fluorescence polarization binding assay, mP read-out | Q1HVG2 | inhibition, % (tested at 21.74 µM) | 220,000 tested, 0.42% active; in the data active means inhibition above about 50%
LANA DNA inh = KSHV C-LANA DNA binding inhibition; MBP-C-LANA/FAM-LBS DNA binding, fluorescence polarization; inhibition, % at 9 µM; 340,000 tested, 0.078% active;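 active means highest replicate inhibition at or above 60% at 9 µM, even if other replicates fall short; inactive means all replicates below 60% inhibition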;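 further: 0% = neutral control wells and 100% = 4 µM acridine orange control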
Starred values were filed as active, the others as inactive; i = inactive; u = inconclusive; x = no result given; + = active, no number.

SMILES	LANA-H2A inh	GLD-1 RNA inh	eLon inh	Keap1 Nrf2 FP	EBV gp42 block	LANA DNA inh
CCN(C[C@H]1N[C@@](CC)(C(=O)OC)[C@H]2C(=O)N(C)C(=O)[C@@H]12)C(=O)COc1ccccc1	x	2	2	-4	x	1
O=C(O)c1ccc2c(c1)C(=O)/C(=C\c1ccco1)C2=O	4	27	10	1	12	70*
CCCCNC(=O)CN1CCC2(O)CCCCC2C1c1ccccc1OC (stereo unspecified)	1	79*	-4	-4	-2	2
CCc1cc(-c2[nH]ncc2-c2ccc3c(c2)OCO3)c(O)cc1O	-8.4*	16	-1	-1	-1	-1
CC(NC(=O)c1ccccc1Cl)C(=O)OCc1cn2cc(Cl)ccc2n1 (stereo unspecified)	3	9	-5	3	x	3
CC1(Cc2cccc(C#N)c2)C(=O)Nc2c(Cl)cccc21 (stereo unspecified)	x	x	-3	x	x	x
O=C(CSc1nnc(Cc2cc(=O)[nH]c(=O)[nH]2)n1-c1ccccc1)NCC1CCCO1 (stereo unspecified)	2	25	9	-6	-6	4
CCn1c(O)c(/C=C2\C=NN=C2c2ccccc2)sc1=S	15*	5	-14	-7	-19	1
COc1cccc(N2C(=O)CC(N3CCN(S(=O)(=O)c4ccccc4[N+](=O)[O-])CC3)C2=O)c1 (stereo unspecified)	x	x	3	0	x	0
Cc1c(CN2CCC(CO)(CCOc3ccccc3)CC2)[nH]c2c(Cl)cccc12	17*	-1	3	1	44	-1
CS(=O)(=O)c1ccc(C(=O)CN2C(=O)NC3(CCCc4ccccc43)C2=O)cc1 (stereo unspecified)	17*	1	-1	2	x	6
O=S(=O)(Nc1nc2ccccc2nc1N1CCN(c2ccccn2)CC1)c1ccc(Cl)cc1	x	x	10	4	64*	7
Cc1ccc(CNC(=O)c2cccc3c2C(=O)c2ccc(N4CCCCC4)cc2S3(=O)=O)cc1	4	71*	-88	-2	x	15
CCOC(=O)C1C(c2ccc(O)c(OC)c2)NC(=O)NC1(O)C(F)(F)F (stereo unspecified)	-1	9	-7	0	x	5
CCn1cc(/C=C/c2cc[n+](C)cc2)c2ccccc21	-210	66*	-273	-186	x	-22
Cc1noc(C)c1S(=O)(=O)NC(=O)C1(C)CCN1C(=O)Cc1ccc(-c2ccccc2)cc1 (stereo unspecified)	x	x	-11	x	x	x
N#Cc1ccsc1NC(=O)c1cccc(-n2cnnn2)c1	2	-30	-131	-3	x	-1
CC1Cc2ccccc2N1C(=O)CSc1ncccn1 (stereo unspecified)	30*	4	-6	0	x	-2
CCCCCCOc1ccc(/C=C/C(=O)N2CCOCC2)cc1OC	11*	8	-2	-2	x	0
O=C(CSc1nccn1-c1ccc(Cl)cc1)NCc1ccc2c(c1)OCO2	0	3	-6	1	-10	-2
C[C@@H]1CN([C@@H](C)CO)C(=O)CCCn2nncc2CO[C@H]1CN(C)Cc1ccncc1	x	x	-4	x	x	x
COc1ccc(C2C=C(c3ccc(Br)s3)Nc3ncnn32)cc1OC (stereo unspecified)	2	146*	x	x	91*	x
CC(C)CN1CCC1(C)C(=O)Nc1cccc(C#N)c1 (stereo unspecified)	x	x	-1	x	x	x
CC1CCN(C(=O)C(=O)c2cn(CC(=O)N3CCCCCC3)c3ccccc23)CC1	1	2	5	0	x	3
COc1ccc(OC)c2nc(-c3cccnc3)ccc12	-3	-1	-8	-7	x	1
SMILES	LANA-H2A inh	GLD-1 RNA inh	eLon inh	Keap1 Nrf2 FP	EBV gp42 block	LANA DNA inh
COC(=O)c1ccc(NC(=O)CSC2=NCCN2)cc1	1	2	-1	-5	-3	1
CCOc1ccc(N(CC(=O)Nc2cccc(N(C)S(C)(=O)=O)c2)S(=O)(=O)c2ccccc2)cc1	25*	2	14	-5	3	-1
CCN1C(=O)[C@@H]2[C@@H]3CN(S(=O)(=O)c4ccc(C)cc4)[C@@H](c4ccccc4Cl)[C@@H]3C(=O)C[C@@H]2C1=O	x	x	9	x	x	x
CS(=O)(=O)N(CC(=O)Nc1ccccc1C(=O)NCc1ccccc1)c1ccc2c(c1)OCCO2	86*	1	-6	-3	-23	1
CCOc1cc(C(=O)N=c2sccn2C)ccc1OC(F)F	20*	3	-8	0	x	1
O=C(Cn1cc2c(n1)CCCC2)NCc1ccccn1	-1	20	10	0	53*	1
COc1cc(OC)c(-c2oc3ccccc3c(=O)c2O)c(OC)c1	x	x	-7	0	x	2
CCOC(=O)CC(=O)CSc1nc(CC)c(C)cc1C#N	2	-4	7	-1	-4	-1
O=[N+]([O-])c1cccc(/C=N/Nc2nccnc2Cl)c1	54*	3	-7	-1	-5	-1
C=CCNC(=S)Nc1ccc(Br)cc1F	13*	2	-6	-3	-9	-2
CCOC(=O)c1cc(C#N)c(N2CCN(c3ccccn3)CC2)nc1-c1ccccc1	-1	6	-18	0	3	0
CC(C)N(Cc1nccn1C)C(=O)C1CCC(=O)N(CCc2ccccc2)C1 (stereo unspecified)	x	x	1	x	x	x
O=C(COC(=O)Cc1ccsc1)Nc1ccc(Br)cc1	x	7	-8	-2	x	1
O=C(NCCOc1ccccc1)C1=CC=CN2CCS(=O)(=O)N=C12	1	-3	-3	1	x	1
COc1ccc(Nc2nc(=O)c3cc([N+](=O)[O-])ccc3s2)cc1	x	x	0	0	61*	-2
Cn1c(C(C#N)C2=C(Cl)C(=O)N(c3ccccc3)C2=O)nc2ccccc21 (stereo unspecified)	-4	45*	x	x	20	x
CC(OC(=O)Cn1[nH]c(=O)c2ccccc2c1=O)C(=O)Nc1ccc(F)cc1Cl (stereo unspecified)	7	-4	-3	-2	x	-4
COc1ccc(C(=NNc2ccccc2C(=O)O)c2ccc(OC)cc2)cc1	4	-3	1	1	22	-1
CSc1nc(N(C)CCO)c2sc3nc(-c4ccco4)c4c(c3c2n1)CCC4	-3	2	2	-3	87*	-2
COCCCNC(=O)Cn1cnc2c(OCc3ccccc3)ncnc21	194*	2	2	-2	x	0
COCCN=c1scc(-c2ccco2)n1/N=C/c1ccc(O)c(O)c1O	0	-15	18	1	74*	9
Cc1ccc2cccc(NC(=S)NC(=O)c3ccccc3)c2n1	1	5	-13	4	-8	1
O=C(CS(=O)(=O)c1ccccc1)Nc1ccc(S(=O)(=O)Nc2ncccn2)cc1	-6	4	0	-4	-9	0
CCCc1cc(=O)n(-c2nc3ccccc3s2)[nH]1	5	1	2	1	69*	-2
COc1ccccc1CC(=O)N(Cc1ccccc1)c1ccc(C)cc1	22*	2	-11	0	x	-2

Screening data as filed in PubChem.
